Measurements: PubChem BioAssay AID485317 (Broad Institute, 2010)
Out of some 290,000 compounds screened, about 11,000 (3.8%) were called active. For the sample, actives were picked, then their nearest neighbours and some compounds at random. Values without a mark were called inactive.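 Rule for the calls: active = mean replicate inhibition above about 79%, with every replicate also reaching it (limit read from the data); inconclusive = only one of the two criteria met; inactive = mean below limit and not every replicate reaching it.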

molecular target: FAD-linked sulfhydryl oxidase ALR (Homo sapiens) (UniProt P55789); assay: inhibitors of human ALR sulfhydryl oxidase, primary screen, biochemical, H2O2 detection, HRP-luminol luminescence, single point (AID 485317); conditions: purified ALR, DTT oxidation, hits give high values, concentration not given here
Sequence (P55789 whole entry, looked up): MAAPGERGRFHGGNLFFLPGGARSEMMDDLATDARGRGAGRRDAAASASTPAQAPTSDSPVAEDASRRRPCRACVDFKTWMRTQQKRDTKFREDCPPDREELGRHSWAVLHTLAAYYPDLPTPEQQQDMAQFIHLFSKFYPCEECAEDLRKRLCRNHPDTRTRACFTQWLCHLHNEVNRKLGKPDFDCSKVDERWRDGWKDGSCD

For COc1cccc(CNC(=O)COC(=O)CN2C(=O)NC3(CCCCC3C)C2=O)c1 (stereo not drawn), which inhibition is on record?
Its inhibition is 2.16%.

For Cc1noc(C)c1S(=O)(=O)N(C)C[C@H]1Oc2ccc(NC(=O)C3CCCCC3)cc2C(=O)N([C@H](C)CO)C[C@@H]1C, which inhibition is on record?
The inhibition was 0.231%.

For COc1cc(NC(=O)c2[nH]cnc2C(N)=O)cc(C(=O)Nc2cccc(C(F)(F)F)c2)c1, which inhibition is on record?
Its inhibition is -4.54%.

How did the inhibition turn out when CN(CC(=O)NCCc1ccc(S(N)(=O)=O)cc1)CC(=O)Nc1ccc(Cl)cc1 was run?
Its inhibition is -9.18%.

For CCOC(=O)c1cccc(NC(=O)c2ccc(F)cc2F)c1, which inhibition is on record?
Its inhibition is 6.05%.

With Cc1ccc2c(CSc3nncs3)cc(=O)oc2c1 as the compound, how does the inhibition read?
Its inhibition is -0.57%.

With COC(=O)c1nc(NC(=O)c2ccc(Cl)cc2)n[nH]1 as the compound, how does the inhibition read?
Its inhibition is -3.46%.

For O=C(Cn1cnc2c(OCc3ccccc3)ncnc21)NCCCn1ccnc1, which inhibition is on record?
Its inhibition is -1.71%.

With COc1ccc2c(c1)C=CC1(O2)N(CCO)c2ccccc2C1(C)C (stereo not drawn) as the compound, how does the inhibition read?
Its inhibition is -8.22%.

With Cc1cc(=O)[nH]c(SCC(N)=O)c1C#N as the compound, how does the inhibition read?
The inhibition was -1.22%.

How did the inhibition turn out when O=C(COC(=O)Cc1ccccc1F)NNC(=O)c1ccc(Cl)cc1 was run?
Its inhibition is 0.881%.

For COc1ccc2[nH]c(C(=O)N3CCN(C)CC3)c(C)c2c1, which inhibition is on record?
The inhibition was -19.3%.

How did the inhibition turn out when O=C(COC(=O)C1CC2CCCC(C1)C2=O)NC(=O)c1ccccc1 (stereo not drawn) was run?
The inhibition was 1.09%.

How did the inhibition turn out when Cc1ccc(C(=O)OCC(=O)N2CCCCCC2)cc1S(=O)(=O)N1CCOCC1 was run?
Its inhibition is -22.6%.

Which inhibition does the source give for CCCC[C@@H]1CN=C(N)N1CCc1cc(C(F)(F)F)cc(C(F)(F)F)c1 here?
Its inhibition is -42.9%.

Which inhibition does the source give for COCCCn1c(SCC(=O)Nc2ccccc2)nnc1-c1ccncc1 here?
The inhibition was -6.22%.

Which inhibition does the source give for O=C(Nc1ncccc1O)c1ccc(S(=O)(=O)N2CCCCCC2)cc1 here?
Its inhibition is -12.4%.

With COc1ccc(C(=O)NC(=S)NNC(=O)CCc2ccccc2)cc1 as the compound, how does the inhibition read?
The inhibition was 24.8%.

With CC(=O)c1sc(NC(=O)CCN2C(=O)C3CC=CCC3C2=O)nc1-c1ccccc1 (stereo not drawn) as the compound, how does the inhibition read?
The inhibition was 1.73%.

How did the inhibition turn out when CCOc1ccc2[nH]c(C(=O)N/N=C/c3cccc(OC)c3OC)cc2c1 was run?
Its inhibition is -44.7%.

Which inhibition does the source give for Cc1cs/c(=N\N=C\c2ccc(O)cc2)n1Cc1ccco1 here?
The inhibition was 98.6% (active).

How did the inhibition turn out when Cc1cccc(C(=O)N2CCCC(Nc3ccc(C(C)C)cc3)C2)n1 (stereo not drawn) was run?
Its inhibition is 97.8% (active).

Which inhibition does the source give for Cc1[nH]c2ccccc2c1C(=O)CN1CC(C)CC(C)C1 (stereo not drawn) here?
The inhibition was -7.59%.

CCCc1nc2ccccc2c(=O)n1NC(=O)c1c(O)c2ccccc2[nH]c1=O was tested. Which inhibition did it give?
The inhibition was -6.61%.

With Cn1nc(-c2ccc(Cl)cc2)c2cc(C(=O)NCc3ccco3)sc21 as the compound, how does the inhibition read?
The inhibition was 86.8% (active).

How did the inhibition turn out when O=C(Nc1ccc(N2CCCCC2)cc1)c1cc(S(=O)(=O)N2CCOCC2)ccc1F was run?
Its inhibition is 40.2%.

How did the inhibition turn out when O=c1oc(-c2ccco2)nc2sc3c(c12)CCCCC3 was run?
The inhibition was 88.4% (active).

Cc1ccc(C(=O)OCC(=O)N2CC(C)CC(C)C2)cc1S(=O)(=O)N1CCCCC1 (stereo not drawn) was tested. Which inhibition did it give?
Its inhibition is -62.3%.

With Cc1cc(C(=O)OCC(=O)Nc2ccccc2Cl)c(C)o1 as the compound, how does the inhibition read?
Its inhibition is -4%.

Cc1ccc(S(=O)(=O)NC2CCCCCC2)cc1 was tested. Which inhibition did it give?
The inhibition was -3.36%.

CCn1c2ccccc2c2cc(NC(=O)C/C(C)=N/NC(=O)c3ccccc3N)ccc21 was tested. Which inhibition did it give?
The inhibition was -1.26%.

O=C(COc1ccc(F)cc1Br)NCC1COc2ccccc2O1 (stereo not drawn) was tested. Which inhibition did it give?
The inhibition was -3.27%.

How did the inhibition turn out when COc1cccc(C(=O)CC(=O)C(=O)Nc2ccc([N+](=O)[O-])cc2C)c1 was run?
The inhibition was 7.39%.

With COc1ccc(N2CCN(S(=O)(=O)c3cc4c5c(c3)C(C)C(=O)N5CCC4)CC2)cc1 (stereo not drawn) as the compound, how does the inhibition read?
Its inhibition is 22.9%.

O=C1N[C@@H](c2ccccc2)COC(=O)[C@H](Cc2ccc(F)cc2)C/C=C\C[C@@H]1CC(=O)N(CCO)Cc1ccccc1 was tested. Which inhibition did it give?
Its inhibition is -1.44%.

COc1ccc(CNC(=O)CNC(=O)c2sc3ccccc3c2Cl)cc1OC was tested. Which inhibition did it give?
Its inhibition is -4.54%.

With Cc1cc(C)c(C)c(S(=O)(=O)Nc2cccnc2)c1C as the compound, how does the inhibition read?
Its inhibition is -4.67%.

For COc1cccc(C(=O)Nc2ccc(N3CCCC3)cc2)c1, which inhibition is on record?
Its inhibition is 100% (active).

Which inhibition does the source give for COc1cccc(/C=C/C(=O)OCC(=O)N2CCN(c3ccccc3)CC2)c1 here?
Its inhibition is 27.8%.

Which inhibition does the source give for CCN(C(=O)CSc1cccc[n+]1[O-])c1ccccc1 here?
Its inhibition is -7.12%.

For CCCCNC(=O)N(O)C1N(/N=C/c2ccc(N(C)C)cc2)C(=S)SC1(C)C (stereo not drawn), which inhibition is on record?
Its inhibition is 98.8% (active).

For Cc1ccc(CC(=O)Nc2ccc(S(=O)(=O)N3CCOCC3)cc2)cc1C, which inhibition is on record?
Its inhibition is -2.53%.

COc1cc(N/C=C2\CC(=O)NC(C)=C2C#N)cc(OC)c1OC was tested. Which inhibition did it give?
The inhibition was 97.1% (active).

Which inhibition does the source give for CCCC(=O)N(CCc1ccccc1)Cc1nc2ccccc2c(=O)[nH]1 here?
The inhibition was -7.51%.

With O=C(CCN1C(=O)C2CCCCC2C1=O)Nc1ccc(OC(F)F)cc1 (stereo not drawn) as the compound, how does the inhibition read?
The inhibition was -7.6%.

With Cc1ccc(-c2c3c(=O)n(C)c(=O)n(C)c3cn2-c2ccccc2O)cc1 as the compound, how does the inhibition read?
The inhibition was -5.8%.

Which inhibition does the source give for COc1ccccc1-n1ccnc1SCC(=O)NC(C)(C)C here?
Its inhibition is 17.9%.

For CN1c2ccc(C=O)c3c(C=O)ccc(c23)N(C)C1(C)C, which inhibition is on record?
The inhibition was 99.2% (active).

For Cc1cc(=O)oc2cc(OCCC[n+]3ccccc3)ccc12, which inhibition is on record?
The inhibition was -10.6%.

Which inhibition does the source give for COC(=O)c1cccc(C(=O)N2CCCC(Nc3ccc4c(c3)OCCO4)C2)c1 (stereo not drawn) here?
The inhibition was 93.9% (active).

How did the inhibition turn out when O=C1C=CN2CCCC2CC1 (stereo not drawn) was run?
The inhibition was -8.59%.

With COc1cc(/C=C(\C#N)c2nc3ccccc3[nH]2)ccc1O as the compound, how does the inhibition read?
The inhibition was 99% (active).

Which inhibition does the source give for NC(=O)c1ccsc1NC(=O)COC(=O)COc1ccc(C=O)cc1 here?
Its inhibition is 0.523%.

Cc1cc(C)cc(-c2nnc(SCC(=O)NC3CC3)o2)c1 was tested. Which inhibition did it give?
Its inhibition is -0.0792%.

CC(NS(=O)(=O)c1ccc(OCC(=O)N2CCCC2)cc1)c1ccccc1 (stereo not drawn) was tested. Which inhibition did it give?
The inhibition was -2.54%.

With CC1Sc2ccc(C(=O)NCc3ccccc3Cl)cc2NC1=O (stereo not drawn) as the compound, how does the inhibition read?
The inhibition was -5.05%.

Which inhibition does the source give for COCCn1c(C)cc(C(=O)CN2c3cccc4cccc(c34)S2(=O)=O)c1C here?
Its inhibition is -28.9%.

How did the inhibition turn out when NC(=O)c1c(NC(=O)c2ccccc2)sc2c1CCCC2 was run?
Its inhibition is -3.69%.

How did the inhibition turn out when CC(=O)N/N=C(\C)c1ccc(Br)cc1Br was run?
The inhibition was -9.48%.

Which inhibition does the source give for CC(OC(=O)c1ccc(-n2cnnn2)cc1)C(=O)NCc1ccccc1 (stereo not drawn) here?
The inhibition was 0.686%.

How did the inhibition turn out when O=C(CSc1nnnn1-c1ccc2c(c1)CCC2)Nc1ccc2c(c1)OCCO2 was run?
Its inhibition is -26.1%.

How did the inhibition turn out when CC(C)c1ccc(/C=C/C(=O)NNC(=O)c2cccnc2)cc1 was run?
Its inhibition is 3.18%.

With O=C(CC(=O)N/N=C\c1ccc(F)cc1)NCCc1ccccc1 as the compound, how does the inhibition read?
Its inhibition is 38.6%.

c1csc(-c2cn3c(n2)SCC3)c1 was tested. Which inhibition did it give?
The inhibition was 92.3% (active).

How did the inhibition turn out when O=C(C1CCC(=O)N(C2CC2)C1)N1CCN(c2ccc(Cl)cc2)CC1 (stereo not drawn) was run?
The inhibition was 96.7% (active).

CCOC(=O)c1cc(NC(=O)c2cccnc2)ccn1 was tested. Which inhibition did it give?
Its inhibition is -12.6%.

How did the inhibition turn out when Cc1[nH]c2ccccc2c1/C=N\NC(=O)Cn1nnc(-c2ccccc2)n1 was run?
The inhibition was -18.5%.

Which inhibition does the source give for COc1ccccc1C(=O)Nc1ccc(OCC(=O)N2CCCCC2)cc1 here?
Its inhibition is 2.28%.

With CCOC(=O)C1CCN(C(=O)CN2C(=O)NC(C)(c3ccc4cc(OC)ccc4c3)C2=O)CC1 (stereo not drawn) as the compound, how does the inhibition read?
The inhibition was -7.42%.

Which inhibition does the source give for COc1cc(C(=S)N2CCOCC2)ccc1O here?
Its inhibition is -6.46%.

Which inhibition does the source give for OCc1ccc(-c2ccccc2)c(-c2ccccc2)c1 here?
Its inhibition is -3.81%.

COc1ccc(Cl)cc1NC(=O)CCN1CCOCC1 was tested. Which inhibition did it give?
The inhibition was -5.1%.

For O=C1C=C(c2cccc(Cl)c2)C[C@@H](c2ccc(F)cc2)C1, which inhibition is on record?
Its inhibition is -8.67%.

For O=C(COC(=O)c1cccs1)Nc1ccccc1Cl, which inhibition is on record?
Its inhibition is 2.46%.

With CCOc1cc(-c2nc3cc(C)ccn3c2NCC2CCCO2)ccc1O (stereo not drawn) as the compound, how does the inhibition read?
The inhibition was 99.6% (active).

Which inhibition does the source give for CC1=NN(C(N)=S)C(=O)C1N=Nc1cc(Cl)ccc1Cl (stereo not drawn) here?
The inhibition was 34.1%.

O=C(CSc1nc2ccccc2c(=O)n1CCCO)NC1CC1 was tested. Which inhibition did it give?
The inhibition was 0.869%.

With O=c1[nH]c(SCc2cccc(F)c2)nc2ccccc12 as the compound, how does the inhibition read?
Its inhibition is -17.9%.

Which inhibition does the source give for COC(=O)N/N=C/c1ccc(/C=N/NC(=O)OC)cc1 here?
The inhibition was -1.28%.

CCN1C(=O)[C@H]2[C@@H](c3ccc(-c4ccc(OC)cc4)cc3)N[C@@](Cc3ccccc3)(C(=O)OC)[C@H]2C1=O was tested. Which inhibition did it give?
Its inhibition is 3.62%.

How did the inhibition turn out when COc1ccc(NC(=O)CN(C)C(=O)Cc2coc3cc(C)c(C)cc23)cc1 was run?
The inhibition was 0.212%.

CCOCc1c(C(=O)N2CCN(Cc3ccc(Br)s3)CC2)oc2ccccc12 was tested. Which inhibition did it give?
Its inhibition is 1.34%.

How did the inhibition turn out when COc1ccc(S(=O)(=O)N2CCOCC2)cc1NC(=O)Cc1c(F)cccc1Cl was run?
The inhibition was -4.89%.

How did the inhibition turn out when CCn1c(SCC(=O)N/N=C/c2ccncc2)nc2ccccc21 was run?
Its inhibition is -3.78%.

Which inhibition does the source give for N#C/C(=C\c1ccc(N2CCOCC2)o1)C(=O)N1CCOCC1 here?
Its inhibition is 83.6% (active).

CCn1c(SCC(=O)Nc2cc(C)c(Cl)cc2OC)nnc1-c1ccco1 was tested. Which inhibition did it give?
The inhibition was 98.5% (active).

CC(C)NC(=O)c1ccccc1S(=O)c1ccccc1C#N (stereo not drawn) was tested. Which inhibition did it give?
The inhibition was 99.6% (active).

CCCC(O)(c1ccc(OC)cc1)C(CN(C)C)c1ccccc1 (stereo not drawn) was tested. Which inhibition did it give?
Its inhibition is 98.6% (active).

With Cc1ccc(Cc2nnc(SCC(=O)Nc3ccccc3C)[nH]c2=O)cc1 as the compound, how does the inhibition read?
Its inhibition is -2.8%.

Which inhibition does the source give for COc1ccccc1OCc1nc2ccccc2s1 here?
The inhibition was 2.66%.

For Cc1ccc(S(=O)(=O)NCCC(=O)OCC(=O)N(C)c2ccccc2)cc1, which inhibition is on record?
Its inhibition is -0.745%.

For S=C(NCCc1ccccc1)NCc1ccccc1Cl, which inhibition is on record?
The inhibition was 5.1%.

For COc1cc(C(=S)NCc2ccccc2)cc(Br)c1O, which inhibition is on record?
Its inhibition is 88.4% (active).
